# Source: PubChem BioAssay AID463173 (ICCB-Longwood Screening Facility, Harvard Medical School, 2010)
# About 4,300 (8.3%) of roughly 52,000 compounds were called active. Many of the other results were omitted from the sample, so actives are more common in it than they were. Unmarked numbers belong to inactive results. No stated cut-off is given here; in the data, active means survival mostly below about 52% (no sharp cut-off); inactive means mostly above about 56%.
# Test system: DeltatarO mutant
# Test: growth inhibition of S. aureus wild type versus tarO mutant, primary screen, teichoic acid synthesis inhibitors, RN4220, OD600 (AID 463173)
# Settings: OD600, 18 h, hits give low values, screened at 18.75 µg/mL (by protocol)
row,Structure (SMILES),survival
1,O=C(Cn1nnc(-c2ccccc2NC(=O)c2cnccn2)n1)Nc1ccc2c(c1)OCCO2,105%
2,CCOC(=O)C1CCN(C(=O)Cc2cccc3ccccc23)CC1,82%
3,O=[N+]([O-])c1cc(-c2nc(-c3ccccc3)no2)ccc1N1CCCC1,63%
4,COCCCNC(=O)CSc1nc2cc3c(cc2c(=O)n1CCCC(=O)NCc1ccc2c(c1)OCO2)OCO3,84%
5,O=C(COc1ccc2oc3c(c2c1)CCCC3)Nc1cccc(Br)c1,27% (active)
6,COc1ccc(C2=NN(CC(=O)NCCCN(C)c3ccccc3)C(=O)CC2)cc1,116%
7,CCSc1nnc2c(n1)OC(c1ccc(OC)cc1OC)N(C(C)=O)c1ccccc1-2 (stereo not drawn),58% (active)
8,CCn1cnc2c(=O)oc3ccc(S(=O)(=O)Nc4ccc(OC)cc4)cc3c21,75%
9,COC(=O)CC1Oc2ccc(C)cc2-n2cc(-c3ccc(C)cc3)nc21 (stereo not drawn),37% (active)
10,COc1ccc(Cc2nnc(NC(=O)c3cccs3)s2)cc1OC,100%
11,Cc1ccc(-n2c(=O)c3c4c(sc3n(CC(=O)c3ccc(Cl)cc3)c2=O)CCC4)cc1C,168%
12,CCC1CN(C(=O)N2CCC(C(=O)NCc3ccco3)CC2)c2ccccc2O1 (stereo not drawn),66%
13,CCOC(=O)C1CCCN(CC(=O)N2CCCc3c2c(=O)oc2ccc(OCc4ccccc4)cc32)C1 (stereo not drawn),121%
14,N#CC1=C(N)Oc2c(c(=O)oc3ccccc23)C1,31% (active)
15,Cc1ccc(CNS(=O)(=O)c2ccc(C(=O)N(C)C)s2)cc1,-4% (active)
16,COc1ccc(NC(=O)Cn2nnc(C(=O)NCc3ccc4c(c3)OCO4)c2N)cc1,76%
17,O=C(Cn1c(-c2cccs2)cc2cc(F)ccc21)NCCCN1CCN(c2ccccc2F)CC1,67%
18,Cc1cccc(NC(=O)CSc2cn(CC(=O)N3CCOCC3)c3ccccc23)c1C,64%
19,COc1ccc(Cn2ccc3nc(C)c(C(=O)NCc4ccc(C)cc4)cc3c2=O)cc1,60%
20,N#C/C(=C\c1ccc(-c2ccccc2)o1)C(=O)Nc1ccccc1,90%
21,COc1ccc(OCC2c3cc(OC)c(OC)cc3CCN2C(=O)c2ccc(F)cc2)cc1 (stereo not drawn),94%
22,CCOC(=O)c1cnc(N2CCN(c3ccc(C)cc3C)CC2)c2ccccc12,87%
23,Cc1cc(C)cc(OCC(=O)NCCc2nc3ccccc3[nH]2)c1,109%
24,CCOC(=O)N1CCN(Cc2nc3cc(NC(=O)C(C)C)ccc3n2C(C)C)CC1,68%
25,CCN(CC)c1ccc(NC(=O)CCc2c(C)nc3ncnn3c2C)c(C)c1,115%
26,CCc1c(CN2CCN(c3cccc(C)c3C)CC2)csc1C,76%

row,Structure (SMILES),survival
1,COc1ccc(C)cc1N(CC(=O)N1CCC(C)CC1)S(=O)(=O)c1ccc(C)cc1,55% (active)
2,CCOCN(C(=O)Cn1c(C(C)O)nc2ccccc21)c1c(C)cccc1CC (stereo not drawn),83%
3,Cc1noc(C)c1S(=O)(=O)N(CC(=O)Nc1ccc(C(F)(F)F)cc1)c1ccc(C(C)C)cc1,55%
4,CCOC(=O)c1c(NC(=O)c2cc(C)on2)sc(C)c1C,47% (active)
5,Cc1cc(C)nc(NS(=O)(=O)c2ccc(NC(=O)COc3ccc(Cl)cc3C)cc2)n1,63%
6,CC1CCC(Nc2nnnn2-c2ccccc2)CC1 (stereo not drawn),87%
7,CC(Oc1ccc(F)cc1)C(=O)NCC1(N(C)C)CCCCC1 (stereo not drawn),83%
8,CC(C)c1ccc(NS(=O)(=O)c2ccc3[nH]cc(C(=O)NCCc4ccccc4)c(=O)c3c2)cc1,73%
9,CC(=O)Nc1nonc1-c1nnc(SCC(=O)Nc2cccc(F)c2)n1-c1ccccc1,19% (active)
10,Cc1ccc(-c2nc(CCNC(=O)C(=O)Nc3ccc(C)c(C)c3)cs2)cc1,20% (active)
11,COc1ccccc1CNS(=O)(=O)c1cc(Br)cc2c1N(C(=O)C1CC1)CC2,58%
12,COc1ccc(-c2nc3ccccc3o2)cc1NC(=O)c1cc(Br)ccc1OC,40% (active)
13,COc1ccc(-c2cc(-c3ccc(C)cc3)nc3c2COc2ccccc2-3)cc1,72%
14,COc1ccc(-c2c3c(=O)n(C)c(=O)n(C)c3c3n2-c2ccccc2NC3c2ccco2)cc1 (stereo not drawn),50%
15,Cc1ccc(-c2ccc(CCC(=O)O)n2-c2ccc(C(C)C)cc2)cc1,44%
16,CCOC(=O)C1=C(SCC)c2cc3c(n2C1=O)CCCC3,83%
17,Cc1cc(C)cc(NC(=O)Cn2c(=O)c3ccccc3n3nncc23)c1,83%
18,Cc1cccc(-c2nnc(SCC(=O)N3CCCc4ccccc43)o2)c1,11% (active)
19,CCOc1ccc(CNC(=O)Cn2c(=O)c3cccn3c3ccc(F)cc32)cc1OC,47%
20,Cc1ccccc1NC(=O)CSc1nc2ccc(NC(=O)c3cccs3)cc2s1,91%
21,Cn1ccnc1SCC(=O)Nc1cc(Cl)ccc1Cl,68%
22,Cc1ccc(C)c(NC(=O)CSc2nc3nccnc3c(=O)n2CCc2c[nH]c3ccccc23)c1,37% (active)
23,COc1ccc(-c2noc(-c3ccc(NC(C)c4ccccc4)c([N+](=O)[O-])c3)n2)cc1OC (stereo not drawn),65%
24,CC(=O)Nc1ccc(NC(=O)C(NS(=O)(=O)c2ccc(Br)s2)c2ccccc2)cc1 (stereo not drawn),93%
25,CCSc1nnc(C2CCCN(CC(=O)Nc3nc(C)cs3)C2)n1C (stereo not drawn),91%
26,Cc1ccc(NS(=O)(=O)c2ccc3nc(-c4ccccc4)[nH]c3c2)c(Br)c1,79%

row,Structure (SMILES),survival
1,CC1CCCCN1C(=O)CSc1nc2ccccc2c(=O)[nH]1 (stereo not drawn),82%
2,Cc1cc(NC(=O)c2ccc3c(c2)N(Cc2cccc(Cl)c2)C(=O)c2ccccc2S3(=O)=O)ccc1Br,90%
3,CCOc1ccc(-c2cc(C(=O)NCCc3ccc(Cl)cc3)c3ccccc3n2)cc1,81%
4,CCN(c1cccc(C)c1)S(=O)(=O)c1nnc(NC(=O)C2CCCCC2)s1,71%
5,CC1CN(C(=O)CCC(=O)NCc2cccs2)c2cc(Cl)ccc2O1 (stereo not drawn),84%
6,CCC(=O)C1=C(c2cccc([N+](=O)[O-])c2)N(C(=O)CC)n2c(nnc2-c2ccccc2)S1,8% (active)
7,O=S(=O)(c1ccc(-c2cnc(C3CC3)o2)cc1)N1CCN(c2cccc(Cl)c2)CC1,75%
8,Cc1ccc(C(C)C)c(OCC(O)CN2CCN(c3ccccc3F)CC2)c1 (stereo not drawn),-5% (active)
9,Cc1cccc(OCC(=O)Nc2nc3c(s2)CC(C(C)(C)C)CC3)c1C (stereo not drawn),105%
10,CCn1c(=O)c2cc(C(=O)NCCc3ccc(Cl)cc3)sc2c2ccccc21,76%
11,O=C(c1ccccc1)N(C(=O)c1ccccc1)c1ccccn1,71%
12,CCCCNC(=O)CCn1c(=O)c2cccn2c2ccc(F)cc21,41% (active)
13,COc1ccc(NC(=O)CN2C(=O)COc3ccc(S(=O)(=O)NC4CCCC4)cc32)cc1OC,75%
14,Cc1cccc(Cn2c(-c3cccc(Br)c3)nc3ccccc32)c1,122%
15,Cc1ccccc1N(C)C(=O)c1noc2c1COc1ccccc1-2,72%
16,CC(C)CCNC(=O)CCC(=O)N1Cc2ccccc2Oc2ncccc21,55%
17,COc1cccc(CNC(=O)CN2C(=O)CCn3nc(-c4cn(C)c5ccccc45)cc32)c1OC,76%
18,OC(c1ccccc1)c1nc2ccccc2n1Cc1c(F)cccc1Cl (stereo not drawn),74%
19,CCC(C(=O)N1CCN(c2cc(C)ccc2C)CC1)n1nc(C)n2c(cc3occc32)c1=O (stereo not drawn),43% (active)
20,O=C1CS/C(=N\N2CCOCC2)N1Cc1ccccc1,84%
21,CCn1c(=O)c2sccc2n2c(CCC(=O)Nc3ccc(OC)c(Cl)c3)nnc12,89%
22,CC1=C(C(=O)Nc2cc(C)ccc2C)C2(CCCCCC2)OC1=O,89%
23,O=S(=O)(c1ccccc1)n1nc(-c2ccco2)nc1NCc1ccccc1,71%
24,NC(=O)CN1C(=O)C(O)(CC(=O)/C=C\c2ccccc2)c2ccccc21 (stereo not drawn),96%
25,COc1ccc(Br)cc1CNC(=O)C1COc2ccccc2C1 (stereo not drawn),49%
26,CCC(Oc1ccccc1)C(=O)Nc1ccc2oc(-c3ccc(OC)cc3)nc2c1 (stereo not drawn),111%

row,Structure (SMILES),survival
1,COC(=O)c1ccc(Cn2nnc3c(=O)[nH]c(C4CCCN(S(=O)(=O)c5cccc(Cl)c5)C4)nc32)cc1 (stereo not drawn),94%
2,CCCCc1nn2c(=O)cc(COC(=O)c3ccccc3NC(=O)c3ccccc3OC)nc2s1,84%
3,CCOc1cc(-c2ccc(OC(=O)c3ccccc3)c(OC)c2)cc(=O)c2c(C)oc(C)c12,89%
4,CCN(CC)C(=O)Cn1c(SCCOc2ccc(Cl)cc2)nc2ccccc21,43% (active)
5,Cc1ccc2nc(COc3cccc(NC(=O)c4ccccc4Cl)c3)cc(=O)n2c1,75%
6,CCOc1ccccc1Nc1cc(-c2ccccc2)nc(C)n1,60%
7,Cc1ccccc1NC(=O)c1c(C)oc2ccc(O)c(CN3CCN(C)CC3)c12,77%
8,CC1C(C(=O)Nc2ccccc2)CCCC1(C)C(=O)O (stereo not drawn),80%
9,CCc1ccc(NC(=O)CC2C(=O)N(c3cccc(C)c3)C(=O)N2Cc2ccc(F)cc2)cc1 (stereo not drawn),89%
10,Cc1ccc(OCc2nc(-c3ccc(C(=O)NCCc4ccc(Cl)cc4)cc3)oc2C)cc1,84%
11,COc1ccccc1CNC(=O)CCCCn1c(=O)c2ccccc2n(Cc2ccccc2F)c1=O,93%
12,COc1ccc(-c2nc3scc(CCNS(=O)(=O)c4cccs4)n3n2)cc1,6% (active)
13,Cc1ccc(Cn2c(=O)n(-c3cccc(C(F)(F)F)c3)c(=O)c3c(C)c(C)sc32)c(C)c1,97%
14,CC(C)(C)C1CCc2nc(NC(=O)c3cccc(Cl)c3)sc2C1 (stereo not drawn),3% (active)
15,COc1ccc2c(C)c(CCC(=O)NCc3ccccc3Cl)c(=O)oc2c1C,63%
16,CCOC(=O)c1ccc(NC(=O)C(=O)NCc2ccco2)cc1,63%
17,COc1ccc(CC(=O)Nc2sc3c(c2C(=O)Nc2ccccc2)CCCCC3)cc1,68%
18,COc1cccc(N2CCN(C(=O)CCc3c(C)nc4c(c3C)c(=O)n(C)c(=O)n4C)CC2)c1,98%
19,COc1ccc(CC(=O)N2CC(=O)Nc3ccc(Br)cc3C2c2ccc(F)cc2)cc1 (stereo not drawn),30% (active)
20,COc1ccc(CCNC(=O)CN(c2ccccc2)S(=O)(=O)N(C)C)cc1OC,62%
21,CCCCNC(=O)c1ccc2c(c1)ncn2-c1cc(OC)ccc1OC,112%
22,Cc1ccc(C)c(NC(=O)Nc2csc3c2CCCC3)c1,75%
23,Cc1ccc2c(CN3CCN(C(=O)c4ccc(F)cc4)CC3)cc(=O)oc2c1,33% (active)
24,CC1CCC(C(=O)NC(C(=O)OCC(=O)c2ccccc2)C(C)C)CC1 (stereo not drawn),75%
25,CCN(CC)S(=O)(=O)c1ccc2c(c1)N(CC(=O)Nc1cccc(C)c1C)C(=O)C1CCCN21 (stereo not drawn),-2% (active)
